Our source for the outcome and AC50 values is PubChem BioAssay (EPA / NIEHS).

For test [1], the target named is Retinoic acid receptor RXR-alpha (Homo sapiens) (UniProt P19793). The test can be described thus: OT_NURR1_NURR1RXRa_0480: Odyssey Thera (OT) 8-hour HEK293T Protein Complementation Assay for Nurr1/retinoid X receptor (RXR) (AID 2283385; active = hit-call score of the fitted dose curve at least 0.9, where 1 is the maximum). An outline of the steps:
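Read-out: fluorescence from protein-fragment complementation between Nurr1 and RXRα in human HEK293T cells, 8 h after dosing. DMSO served as negative control; increased signal counted as activity.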

The target is the same in test [2]. The test can be described thus: OT_NURR1_NURR1RXRa_1440: Odyssey Thera (OT) 24-hour HEK293T Protein Complementation Assay for Nurr1/retinoid X receptor (RXR) (AID 2283386; active = hit-call score of the fitted dose curve at least 0.9, where 1 is the maximum). An outline of the steps: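 Fluorescence PCA read-out; HEK293T; 24 h post-dose; bait/prey fused to reporter fragments; gain-of-signal fit vs DMSO negative control.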
Test [3] concerns the target Peroxisome proliferator-activated receptor gamma (Homo sapiens) (UniProt P37231). As to the kind of experiment: OT_PPARg_PPARgSRC1_0480: Odyssey Thera (OT) 8-hour Protein-Complementation Assay for Peroxisome Proliferator-activated Receptor Gamma / SRC-1 Co-activator (AID 2283387; active = hit-call score of the fitted dose curve at least 0.9, where 1 is the maximum). An outline of the steps: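 HEK293T transiently transfected with PPARg and SRC-1 fused to Venus YFP fragments, compounds 8 h at 37C. Fixed, Draq5-stained cells imaged; nuclear/cytoplasmic 488 nm fluorescence ratio over at least 350 cells per image; gain fitted versus DMSO.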

The target is the same in test [4]. The test can be described thus: OT_PPARg_PPARgSRC1_1440: Odyssey Thera (OT) 24-hour Protein-Complementation Assay for Peroxisome Proliferator-activated Receptor Gamma/ SRC-1 Co-activator (AID 2283388; active = hit-call score of the fitted dose curve at least 0.9, where 1 is the maximum). An outline of the steps: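 HEK293T cells transiently transfected with PPARg and SRC-1 fused via (Gly4Ser)2 linker to split Venus YFP fragments (IFP1/IFP2) were dosed 24 h; fixed, Draq5-stained, imaged at 488/635 nm; nuclear/cytoplasmic fluorescence ratio scored versus DMSO baseline, gain-of-signal.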

Test [5] is described as follows: CEETOX_H295R_11DCORT: CeeTox H295R High-throughput Steroidogenesis Assay for 11-Deoxycortisol (11DCORT) (AID 2283432).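 For AC50: 11-deoxycortisol secreted into the medium measured by LC-MS/MS.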 The settings on record: actives raise or lower the signal. An outline of the steps: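 H295R cells prestimulated 48 h with 10 uM forskolin, then exposed 48 h to chemical in 0.1% DMSO. 11-Deoxycortisol in medium quantified by HPLC-MS/MS after MTBE extraction; bidirectional fit versus DMSO. MTT viability read in same wells.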

Test [6] in a line: CEETOX_H295R_OHPREG: CeeTox H295R High-throughput Steroidogenesis Assay for OH-Pregnenolone (OHPREG) (AID 2283434). The settings on record: actives raise or lower the signal. An outline of the steps: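 Secreted 17alpha-hydroxypregnenolone measured by HPLC-MS/MS after liquid-liquid extraction. Human adrenal H295R cells received 48 h forskolin (10 uM) stimulation before 48 h chemical exposure at 0.1% final DMSO; MTT viability in same wells; bidirectional fit against DMSO.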

The nature of test [7]: CEETOX_H295R_OHPROG: CeeTox H295R High-throughput Steroidogenesis Assay for OH-Progesterone (OHPROG) (AID 2283435).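 For AC50: 17alpha-hydroxyprogesterone secreted into medium measured by HPLC-MS/MS.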 As to conditions: actives raise or lower the signal. An outline of the steps: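 HPLC-MS/MS quantification of 17alpha-hydroxyprogesterone secreted by H295R cells after 48 h chemical exposure, following 48 h 10 uM forskolin prestimulation. Gain or loss of signal fitted relative to DMSO. Viability checked by MTT in the same wells.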

Test [8] is described as follows: CEETOX_H295R_CORTIC: CeeTox H295R High-throughput Steroidogenesis Assay for Corticosterone (CORTIC) (AID 2283437). As to conditions: actives raise or lower the signal. An outline of the steps: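 Medium corticosterone was quantified by tandem mass spectrometry following 48 hours of chemical exposure (0.1% DMSO) in human H295R cells previously stimulated 48 hours with 10 uM forskolin. Viability checked by MTT; chemicals diluted and retested when viability fell below 70%.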

Test [9] in a line: CEETOX_H295R_CORTISOL: CeeTox H295R High-throughput Steroidogenesis Assay for Cortisol (AID 2283438).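 Note: cortisol secreted into medium quantified by LC-MS/MS.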 The settings on record: actives raise or lower the signal. An outline of the steps: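 Read-out: cortisol in culture medium by reverse-phase C18 HPLC with ESI-positive tandem MS, after MTBE liquid-liquid extraction. Cells: human adrenal H295R, forskolin-primed (10 uM, 48 h) before 48 h chemical exposure in 0.1% DMSO.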

A short description of test [10]: CEETOX_H295R_DOC: CeeTox H295R High-throughput Steroidogenesis Assay for DOC (AID 2283439). The settings on record: actives raise or lower the signal. An outline of the steps: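 Human adrenocortical H295R cells, passages up to 10, received 10 uM forskolin for 48 h before chemical addition. After another 48 h exposure in 0.1% DMSO, secreted DOC was measured by LC-MS/MS, with gain or loss fitted against DMSO controls.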

Test [11] is described as follows: CEETOX_H295R_ESTRADIOL: CeeTox H295R High-throughput Steroidogenesis Assay for Estradiol (AID 2283440).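 Note: estradiol secreted into medium quantified by LC-MS/MS after dansyl derivatisation.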 As to conditions: actives raise or lower the signal. An outline of the steps:
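H295R adrenocortical cells were prestimulated with 10 uM forskolin for 48 h, then exposed to test chemical in 0.1% DMSO for 48 h. Medium estradiol was extracted with MTBE, dansyl-derivatized and quantified by HPLC-MS/MS; bidirectional fit versus DMSO.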

The nature of test [12]: CEETOX_H295R_ESTRONE: CeeTox H295R High-throughput Steroidogenesis Assay for Estrone (AID 2283441).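 Note: estrone secreted into medium measured by LC-MS/MS after dansyl derivatization.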 The settings on record: actives raise or lower the signal. An outline of the steps:
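Forskolin-stimulated H295R cells are treated 48 h with chemical, and estrone in the medium is measured by LC-MS/MS. Activity is fitted in both directions relative to DMSO controls, with chemicals diluted until MTT viability reaches at least 70%.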

The nature of test [13]: CEETOX_H295R_PROG: CeeTox H295R High-throughput Steroidogenesis Assay for Progesterone (PROG) (AID 2283442). As to conditions: actives raise or lower the signal. An outline of the steps:
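H295R human adrenal cells were prestimulated with 10 uM forskolin for 48 h, then exposed to test chemical (0.1% DMSO final) for 48 h. Medium progesterone was MTBE-extracted and quantified by HPLC-MS/MS, with bidirectional fitting against DMSO.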

Read-out in test [14]: Tumor necrosis factor receptor superfamily member 6 (Homo sapiens) (UniProt P25445)
The test can be described thus: LTEA_HepaRG_FAS: Life Technologies and Expression Analysis (LTEA) Assay for Fas cell surface death receptor (FAS) using HepaRG (AID 2283447). The settings on record: mRNA level, 48 h; actives raise or lower the signal. An outline of the steps: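 FAS transcript level was measured by TaqMan qRT-PCR against three housekeeping genes after 48 h chemical exposure. Cells were HepaRG, 0.5% DMSO vehicle, with a top concentration of 100 uM and half-log dilutions over eight points, in duplicate.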

Read-out in test [15]: Fatty acid synthase (Homo sapiens) (UniProt P49327)
The test can be described thus: LTEA_HepaRG_FASN: Life Technologies and Expression Analysis (LTEA) Assay for Fatty Acid Synthase (FASN) using HepaRG (AID 2283448). The settings on record: mRNA level, 48 h; actives raise or lower the signal. An outline of the steps:
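HepaRG, 48 h exposure, 8-pt half-log series top 100 uM, 0.5% DMSO vehicle, duplicates. Readout: FASN transcript by Fluidigm qRT-PCR; housekeeping-normalized; bidirectional curve fit vs DMSO baseline.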

Read-out in test [16]: Cyclin D2 (CCND2), CCND2 (gene 894)
As to the kind of experiment: LTEA_HepaRG_CCND2: Life Technologies and Expression Analysis (LTEA) Assay for Cyclin D2 (CCND2) using HepaRG (AID 2283449). The settings on record: mRNA level, 48 h; actives raise or lower the signal. An outline of the steps:
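CCND2 transcript levels, quantified by qRT-PCR and normalised to three housekeeping genes, were fitted bidirectionally against 0.5% DMSO. HepaRG cultures were dosed 48 h in duplicate with an 8-point half-log series up to 100 uM.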

Read-out in test [17]: Cyclin Dependent Kinase Inhibitor 1A (CDKN1A), CDKN1A (gene 1026)
As to the kind of experiment: LTEA_HepaRG_CDKN1A: Life Technologies and Expression Analysis (LTEA) Assay for Cyclin Dependent Kinase Inhibitor 1A (CDKN1A) using HepaRG (AID 2283450). As to conditions: mRNA level, 48 h; actives raise or lower the signal. An outline of the steps: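 Differentiated human HepaRG cells, pre-cultured 48 h, were exposed in duplicate for 48 h in serum-free induction medium to eight half-log concentrations up to 100 uM (0.5% DMSO). CDKN1A mRNA was measured by qRT-PCR, normalized to ACTB/GAPDH/POLR2A, bidirectionally fitted versus DMSO.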

Read-out in test [18]: catalase (CAT), CAT (gene 847)
As to the kind of experiment: LTEA_HepaRG_CAT: Life Technologies and Expression Analysis (LTEA) Assay for catalase (CAT) using HepaRG (AID 2283452). As to conditions: mRNA level, 48 h; actives raise or lower the signal. An outline of the steps:
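Expression of CAT was quantified by TaqMan qRT-PCR with ACTB/GAPDH/POLR2A normalization after 48 h chemical exposure of HepaRG. Eight-point half-log series, top 100 uM, in 0.5% DMSO; gain or loss fitted against vehicle.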

Read-out in test [19]: Cyclin D1 (CCND1), CCND1 (gene 595)
The test can be described thus: LTEA_HepaRG_CCND1: Life Technologies and Expression Analysis (LTEA) Assay for Cyclin D1 (CCND1) using HepaRG (AID 2283451). The settings on record: mRNA level, 48 h; actives raise or lower the signal. An outline of the steps:
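Differentiated human HepaRG cells in serum-free induction medium were exposed 48 h to eight half-log concentrations up to 100 uM in 0.5% DMSO; mRNA quantified by TaqMan qRT-PCR, normalized to ACTB, GAPDH, POLR2A, fitted bidirectionally versus DMSO.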

Test [20] in a line: CEETOX_H295R_ANDR: CeeTox H295R High-throughput Steroidogenesis Assay for Androstenedione (ANDR) (AID 2283436). As to conditions: actives raise or lower the signal. An outline of the steps: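 Medium from 48 h chemical-treated H295R adrenal cells was extracted with MTBE and androstenedione measured by LC-MS/MS. Activity was fit in both directions relative to DMSO. Cytotoxic concentrations were re-tested after dilution until MTT viability reached ≥70%.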

Results filed as inconclusive are left out. The source made the active and inactive calls. Rule for the calls, unless noted: active = hit-call score of the fitted dose curve at least 0.9, where 1 is the maximum; inactive = score below 0.9.

In general, AC50 refers to the midpoint of the concentration-response curve, whichever way the signal moves.

Chain of Peroxisome proliferator-activated receptor gamma (Homo sapiens) (P37231 whole entry, looked up, the tested form may be a part): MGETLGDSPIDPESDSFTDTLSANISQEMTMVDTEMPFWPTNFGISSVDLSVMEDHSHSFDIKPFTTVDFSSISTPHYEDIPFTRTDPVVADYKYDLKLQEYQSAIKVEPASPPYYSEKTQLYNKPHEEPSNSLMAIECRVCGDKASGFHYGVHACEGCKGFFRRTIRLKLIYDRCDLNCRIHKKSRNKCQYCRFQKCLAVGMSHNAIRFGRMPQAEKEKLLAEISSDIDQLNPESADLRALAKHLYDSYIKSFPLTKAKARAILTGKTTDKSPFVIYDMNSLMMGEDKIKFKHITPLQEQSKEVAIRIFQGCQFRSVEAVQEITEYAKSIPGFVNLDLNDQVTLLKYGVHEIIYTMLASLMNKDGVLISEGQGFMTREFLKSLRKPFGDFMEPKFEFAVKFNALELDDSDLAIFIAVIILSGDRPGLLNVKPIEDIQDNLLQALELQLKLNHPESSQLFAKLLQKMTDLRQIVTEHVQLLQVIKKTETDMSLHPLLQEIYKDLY
Chain of Fatty acid synthase (Homo sapiens) (P49327 whole entry, looked up): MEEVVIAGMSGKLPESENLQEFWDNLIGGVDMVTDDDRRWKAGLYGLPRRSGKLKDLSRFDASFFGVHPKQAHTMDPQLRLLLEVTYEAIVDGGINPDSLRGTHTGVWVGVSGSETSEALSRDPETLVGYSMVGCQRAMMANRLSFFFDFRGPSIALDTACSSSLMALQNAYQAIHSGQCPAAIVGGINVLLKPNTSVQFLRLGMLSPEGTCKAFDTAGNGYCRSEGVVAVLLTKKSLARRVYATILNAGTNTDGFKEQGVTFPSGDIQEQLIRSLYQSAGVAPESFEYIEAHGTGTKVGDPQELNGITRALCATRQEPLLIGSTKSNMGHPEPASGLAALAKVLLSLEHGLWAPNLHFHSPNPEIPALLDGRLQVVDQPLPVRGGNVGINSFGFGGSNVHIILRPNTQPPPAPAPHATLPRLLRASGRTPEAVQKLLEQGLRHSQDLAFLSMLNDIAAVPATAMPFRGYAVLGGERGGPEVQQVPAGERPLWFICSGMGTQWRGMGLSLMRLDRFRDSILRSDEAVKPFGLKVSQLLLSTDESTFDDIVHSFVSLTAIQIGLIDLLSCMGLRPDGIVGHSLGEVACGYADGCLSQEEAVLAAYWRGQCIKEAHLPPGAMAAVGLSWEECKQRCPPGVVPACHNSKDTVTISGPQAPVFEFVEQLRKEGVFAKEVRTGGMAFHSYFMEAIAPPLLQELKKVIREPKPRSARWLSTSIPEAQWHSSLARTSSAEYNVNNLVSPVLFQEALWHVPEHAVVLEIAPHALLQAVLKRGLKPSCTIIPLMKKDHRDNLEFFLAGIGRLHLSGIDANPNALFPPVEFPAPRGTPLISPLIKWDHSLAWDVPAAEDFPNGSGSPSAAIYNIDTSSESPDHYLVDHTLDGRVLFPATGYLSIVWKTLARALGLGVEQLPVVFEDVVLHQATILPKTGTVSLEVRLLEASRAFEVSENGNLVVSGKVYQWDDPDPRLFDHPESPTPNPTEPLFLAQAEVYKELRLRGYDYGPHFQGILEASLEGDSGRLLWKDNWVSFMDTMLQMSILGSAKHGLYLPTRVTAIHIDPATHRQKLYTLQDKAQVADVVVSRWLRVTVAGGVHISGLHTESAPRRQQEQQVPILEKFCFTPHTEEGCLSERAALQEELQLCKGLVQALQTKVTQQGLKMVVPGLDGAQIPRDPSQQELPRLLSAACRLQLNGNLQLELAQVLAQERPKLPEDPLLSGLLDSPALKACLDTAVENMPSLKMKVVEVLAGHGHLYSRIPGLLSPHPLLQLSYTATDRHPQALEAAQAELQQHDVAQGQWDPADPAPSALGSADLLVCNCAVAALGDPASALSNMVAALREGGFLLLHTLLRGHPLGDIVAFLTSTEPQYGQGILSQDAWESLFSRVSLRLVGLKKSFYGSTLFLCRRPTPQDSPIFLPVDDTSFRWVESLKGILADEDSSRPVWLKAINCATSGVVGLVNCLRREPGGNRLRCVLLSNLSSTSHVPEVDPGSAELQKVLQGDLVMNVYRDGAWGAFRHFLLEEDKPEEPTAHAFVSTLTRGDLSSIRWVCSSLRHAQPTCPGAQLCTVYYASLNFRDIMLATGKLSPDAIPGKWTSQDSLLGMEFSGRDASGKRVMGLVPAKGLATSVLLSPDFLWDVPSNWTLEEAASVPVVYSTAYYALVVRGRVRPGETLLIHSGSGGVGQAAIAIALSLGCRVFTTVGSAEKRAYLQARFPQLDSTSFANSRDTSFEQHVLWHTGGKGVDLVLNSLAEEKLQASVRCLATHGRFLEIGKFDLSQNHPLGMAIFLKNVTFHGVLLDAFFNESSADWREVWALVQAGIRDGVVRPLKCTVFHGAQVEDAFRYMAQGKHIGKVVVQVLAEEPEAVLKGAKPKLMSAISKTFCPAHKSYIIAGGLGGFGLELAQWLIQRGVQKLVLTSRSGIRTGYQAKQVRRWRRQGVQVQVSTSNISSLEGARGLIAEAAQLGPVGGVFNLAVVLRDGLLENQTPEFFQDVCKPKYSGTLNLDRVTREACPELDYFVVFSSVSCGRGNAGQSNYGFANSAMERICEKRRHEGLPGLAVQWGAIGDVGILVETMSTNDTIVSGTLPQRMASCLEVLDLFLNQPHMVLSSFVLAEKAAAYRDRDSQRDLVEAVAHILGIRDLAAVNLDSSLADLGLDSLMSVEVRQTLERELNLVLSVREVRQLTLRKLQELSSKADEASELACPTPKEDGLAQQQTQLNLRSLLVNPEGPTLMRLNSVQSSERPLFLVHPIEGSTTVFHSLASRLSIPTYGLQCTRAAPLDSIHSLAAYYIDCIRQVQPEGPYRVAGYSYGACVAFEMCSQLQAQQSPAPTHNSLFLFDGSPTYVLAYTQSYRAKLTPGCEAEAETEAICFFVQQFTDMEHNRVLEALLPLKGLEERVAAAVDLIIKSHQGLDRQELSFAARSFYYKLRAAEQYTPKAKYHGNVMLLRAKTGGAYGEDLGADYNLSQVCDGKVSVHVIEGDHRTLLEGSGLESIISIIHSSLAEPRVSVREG
Chain of Retinoic acid receptor RXR-alpha (Homo sapiens) (P19793 whole entry, looked up, the tested form may be a part): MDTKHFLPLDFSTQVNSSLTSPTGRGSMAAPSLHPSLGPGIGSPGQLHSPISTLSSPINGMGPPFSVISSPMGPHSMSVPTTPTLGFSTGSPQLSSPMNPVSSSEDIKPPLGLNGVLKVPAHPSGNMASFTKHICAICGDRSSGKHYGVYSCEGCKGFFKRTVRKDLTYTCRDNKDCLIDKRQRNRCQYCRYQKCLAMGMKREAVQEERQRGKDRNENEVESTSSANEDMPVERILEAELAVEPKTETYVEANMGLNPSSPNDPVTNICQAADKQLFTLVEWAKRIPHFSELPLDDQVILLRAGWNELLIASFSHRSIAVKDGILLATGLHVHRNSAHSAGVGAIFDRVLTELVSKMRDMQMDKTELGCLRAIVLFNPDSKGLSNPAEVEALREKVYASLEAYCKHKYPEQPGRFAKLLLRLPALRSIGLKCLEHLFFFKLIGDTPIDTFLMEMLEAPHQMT

`CCC(C)(C)C(=O)O[C@H]1C[C@@H](C)C=C2C=C[C@H](C)[C@H](CC[C@@H]3C[C@@H](O)CC(=O)O3)[C@H]21`: the molecule was called inactive in test [1], in test [2], in test [3], in test [4], in test [6] and in test [8]. The molecule was classed as inactive in test [9], in [11], in [12], in [14], in test [16] and in [17]. Further, the molecule was called inactive in test [18]. The AC50 was 338 nM (active) in [5]; 809 nM (active) in test [7]; 581 nM (active) in [10]; 240 nM (active) in test [13]; 10.9 µM (active) in [15].

Turning to `COCCOCCOCCOC`, the molecule was called inactive in test [1], in test [2], in [3], in [4], in test [14] and in test [16]. Also, the molecule was called inactive in test [17], in [19] and in test [18].

`Cc1ccc(O)cc1`: the result in [1], in test [2], in [3], in test [4], in test [5] and in test [6] was inactive. In addition, the result in test [7], in test [20], in test [8], in test [9], in [10] and in test [13] was inactive. In addition, the molecule was called inactive in test [14], in test [15], in test [16], in [17], in test [19] and in [18].

Take `CC[C@H](C)C(=O)O[C@H]1C[C@@H](C)C=C2C=C[C@H](C)[C@H](CC[C@@H]3C[C@@H](O)CC(=O)O3)[C@H]21`: the molecule was classed as inactive in [1], in test [2], in test [3], in test [4], in test [9] and in test [11]. Besides, the outcome in test [12], in [13], in [14], in test [16], in test [17] and in test [19] was inactive. Further, the molecule was called inactive in test [18]. In addition, the AC50 was 2840 nM (active) in [5]; 26 nM (active) in test [6]; 2960 nM (active) in [7]; 94 nM (active) in test [8]; 641 nM (active) in [10].

`C=CC(=C)CCC=C(C)C`: the call in test [1], in test [2], in [3], in test [4], in test [14] and in test [15] was inactive. Also, the molecule was called inactive in test [16], in [17] and in test [18].

In the case of `CC[C@H]1OC(=O)[C@H](C)[C@@H](O[C@H]2C[C@@](C)(OC)[C@@H](O)[C@H](C)O2)[C@H](C)[C@@H](O[C@@H]2O[C@H](C)C[C@H](N(C)C)[C@H]2O)[C@](C)(O)C[C@@H](C)C(=O)[C@H](C)[C@@H](O)[C@]1(C)O`, the molecule was classed as inactive in test [1], in [2], in test [3], in test [4], in test [14] and in [15]. Further, the outcome in test [16], in [17] and in test [18] was inactive.

On to `Clc1nc(Cl)c(Cl)c(Cl)c1Cl`, for which the outcome in [1], in test [2], in test [3], in [4], in test [14] and in test [16] was inactive. In addition, the molecule was called inactive in [17], in [19] and in test [18].

Take `CC(=O)OCCC(C)C`: the molecule was called inactive in test [1], in test [2], in [3], in test [4], in test [14] and in test [15]. For the same molecule, the result in test [16], in test [17] and in test [18] was inactive.
